# Screen size: about 5,500 compounds; about 2,000 (36%) were called active. Not shown: some 18% with an inconclusive outcome. Some of the results follow. Unmarked numbers belong to inactive results. Cut-off read from the data, not from the text of the source: active = normalized growth mostly below about 0.91 (no sharp cut-off); inconclusive = no clear call, values can overlap the other calls; inactive = mostly above about 0.92.
# Test: chemical genetic growth profiling, strain panel (AID 1159580);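 note: tested at 20 µM; growth read once vehicle control cultures reached saturation at 30 °C; 1 = growth at the plate median or of vehicle wells; lower values mean less growth of the strain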
# Details: growth OD
structure (smiles),measurement,setting,value
O=C1c2ccccc2C(=O)c2ccccc21,normalized growth,"S. cerevisiae deletion strains, locus YJR075W, strain HOC1, hits give low values",0.956
same,normalized growth,"S. cerevisiae deletion strains, locus YKL009W, strain mrt4, hits give low values",0.933
same,normalized growth,"S. cerevisiae deletion strains, locus YKL068W, hits give low values",0.986
same,normalized growth,"S. cerevisiae deletion strains, locus YKL085W, strain MDH1 (second series), hits give low values",0.97
same,normalized growth,"S. cerevisiae deletion strains, locus YKL085W, strain MDH1, hits give low values",0.97
same,normalized growth,"S. cerevisiae deletion strains, locus YKL160W, strain elf1, hits give low values",0.986
same,normalized growth,"S. cerevisiae deletion strains, locus YKL190W, strain CNB1, hits give low values",0.98
same,normalized growth,"S. cerevisiae deletion strains, locus YKR001C, strain vps1, hits give low values",0.972
same,normalized growth,"S. cerevisiae deletion strains, locus YKR026C, strain gcn3, hits give low values",1
same,normalized growth,"S. cerevisiae deletion strains, locus YKR091W, strain srl3, hits give low values",1
same,normalized growth,"S. cerevisiae deletion strains, locus YLL001W, strain dnm1, hits give low values",1.01
same,normalized growth,"S. cerevisiae deletion strains, locus YLL026W, hits give low values",0.993
same,normalized growth,"S. cerevisiae deletion strains, locus YLL041C, strain sdh2, hits give low values",0.993
same,normalized growth,"S. cerevisiae deletion strains, locus YLR027C, strain aat2, hits give low values",0.999
same,normalized growth,"S. cerevisiae deletion strains, locus YLR039C, strain RIC1, hits give low values",0.765
same,normalized growth,"S. cerevisiae deletion strains, locus YLR058C, strain SHM2, hits give low values",0.988
same,normalized growth,"S. cerevisiae deletion strains, locus YLR102C, strain apc9, hits give low values",0.989
same,normalized growth,"S. cerevisiae deletion strains, locus YLR113W, strain HOG1, hits give low values",1.1
same,normalized growth,"S. cerevisiae deletion strains, locus YLR221C, strain rsa3, hits give low values",0.969
same,normalized growth,"S. cerevisiae deletion strains, locus YLR258W, strain gsy2, hits give low values",0.993
same,normalized growth,"S. cerevisiae deletion strains, locus YLR262C, strain YPT6 (second series), hits give low values",0.96
same,normalized growth,"S. cerevisiae deletion strains, locus YLR262C, strain YPT6, hits give low values",0.71
same,normalized growth,"S. cerevisiae deletion strains, locus YLR268W, strain sec22, hits give low values",0.974
same,normalized growth,"S. cerevisiae deletion strains, locus YLR320W, strain mms22, hits give low values",0.903
same,normalized growth,"S. cerevisiae deletion strains, locus YLR330W, strain CHS5, hits give low values",0.993
same,normalized growth,"S. cerevisiae deletion strains, locus YLR342W, strain FKS1 (second series), hits give low values",0.938
same,normalized growth,"S. cerevisiae deletion strains, locus YLR342W, strain FKS1, hits give low values",1.01
same,normalized growth,"S. cerevisiae deletion strains, locus YLR357W, strain rsc2, hits give low values",0.976
same,normalized growth,"S. cerevisiae deletion strains, locus YLR370C, strain arc18, hits give low values",0.994
same,normalized growth,"S. cerevisiae deletion strains, locus YLR371W, strain rom2, hits give low values",0.975
same,normalized growth,"S. cerevisiae deletion strains, locus YLR384C, strain iki3, hits give low values",0.994
same,normalized growth,"S. cerevisiae deletion strains, locus YLR418C, strain cdc73, hits give low values",1.01
same,normalized growth,"S. cerevisiae deletion strains, locus YML016C, strain PPZ1, hits give low values",0.992
same,normalized growth,"S. cerevisiae deletion strains, locus YML032C, strain rad52, hits give low values",0.976
same,normalized growth,"S. cerevisiae deletion strains, locus YML120C, strain ndi1, hits give low values",1.01
same,normalized growth,"S. cerevisiae deletion strains, locus YML124C, strain tub3, hits give low values",0.989
same,normalized growth,"S. cerevisiae deletion strains, locus YMR058W, strain fet3, hits give low values",0.948
same,normalized growth,"S. cerevisiae deletion strains, locus YMR078C, strain ctf18, hits give low values",0.995
same,normalized growth,"S. cerevisiae deletion strains, locus YMR125W, strain sto1, hits give low values",1.08
same,normalized growth,"S. cerevisiae deletion strains, locus YMR129W, hits give low values",0.996
same,normalized growth,"S. cerevisiae deletion strains, locus YMR205C, strain PFK2, hits give low values",1.03
same,normalized growth,"S. cerevisiae deletion strains, locus YMR223W, strain ubp8, hits give low values",0.963
same,normalized growth,"S. cerevisiae deletion strains, locus YMR231W, strain pep5, hits give low values",0.998
same,normalized growth,"S. cerevisiae deletion strains, locus YMR263W, strain SAP30, hits give low values",0.97
same,normalized growth,"S. cerevisiae deletion strains, locus YMR307W, strain GAS1, hits give low values",0.804
same,normalized growth,"S. cerevisiae deletion strains, locus YNL067W, strain RPL9B, hits give low values",0.964
same,normalized growth,"S. cerevisiae deletion strains, locus YNL071W, strain lat1, hits give low values",0.955
same,normalized growth,"S. cerevisiae deletion strains, locus YNL128W, strain TEP1, hits give low values",0.946
same,normalized growth,"S. cerevisiae deletion strains, locus YNL153C, strain GIM3, hits give low values",1
same,normalized growth,"S. cerevisiae deletion strains, locus YNL183C, strain NPR1, hits give low values",0.961
same,normalized growth,"S. cerevisiae deletion strains, locus YNL209W, strain ssb2, hits give low values",0.978
same,normalized growth,"S. cerevisiae deletion strains, locus YNL233W, strain BNI4, hits give low values",0.995
same,normalized growth,"S. cerevisiae deletion strains, locus YNL248C, strain rpa49, hits give low values",0.837 (active)
same,normalized growth,"S. cerevisiae deletion strains, locus YNL250W, strain rad50, hits give low values",0.974
same,normalized growth,"S. cerevisiae deletion strains, locus YNL271C, strain bni1, hits give low values",0.978
same,normalized growth,"S. cerevisiae deletion strains, locus YNL298W, strain CLA4, hits give low values",0.975
same,normalized growth,"S. cerevisiae deletion strains, locus YNL307C, strain MCK1, hits give low values",0.971
same,normalized growth,"S. cerevisiae deletion strains, locus YNL322C, strain KRE1 (second series), hits give low values",1.03
same,normalized growth,"S. cerevisiae deletion strains, locus YNL322C, strain KRE1, hits give low values",0.987
same,normalized growth,"S. cerevisiae deletion strains, locus YNR049C, strain mso1, hits give low values",0.995
same,normalized growth,"S. cerevisiae deletion strains, locus YNR052C, strain pop2, hits give low values",0.99
same,normalized growth,"S. cerevisiae deletion strains, locus YOL006C, strain TOP1, hits give low values",0.97
same,normalized growth,"S. cerevisiae deletion strains, locus YOL012C, strain htz1",0.796
same,normalized growth,"S. cerevisiae deletion strains, locus YOL147C, strain pex11, hits give low values",1.01
same,normalized growth,"S. cerevisiae deletion strains, locus YOR001W, strain rrp6, hits give low values",0.991
same,normalized growth,"S. cerevisiae deletion strains, locus YOR061W, strain CKA2, hits give low values",0.988
same,normalized growth,"S. cerevisiae deletion strains, locus YOR069W, strain VPS5, hits give low values",1.01
same,normalized growth,"S. cerevisiae deletion strains, locus YOR070C, strain gyp1, hits give low values",0.996
same,normalized growth,"S. cerevisiae deletion strains, locus YOR080W, strain dia2, hits give low values",1.01
same,normalized growth,"S. cerevisiae deletion strains, locus YOR083W, strain WHI5, hits give low values",0.963
same,normalized growth,"S. cerevisiae deletion strains, locus YOR106W, strain vam3, hits give low values",0.945
same,normalized growth,"S. cerevisiae deletion strains, locus YOR136W, strain idh2, hits give low values",0.985
same,normalized growth,"S. cerevisiae deletion strains, locus YOR144C, strain elg1, hits give low values",0.992
same,normalized growth,"S. cerevisiae deletion strains, locus YOR184W, strain ser1, hits give low values",0.942
same,normalized growth,"S. cerevisiae deletion strains, locus YOR231W, strain MKK1, hits give low values",1.02
same,normalized growth,"S. cerevisiae deletion strains, locus YOR265W, strain rbl2, hits give low values",0.993
same,normalized growth,"S. cerevisiae deletion strains, locus YOR270C, strain vph1, hits give low values",0.804
same,normalized growth,"S. cerevisiae deletion strains, locus YOR290C, strain snf2, hits give low values",0.973
same,normalized growth,"S. cerevisiae deletion strains, locus YOR316C, strain cot1, hits give low values",0.996
same,normalized growth,"S. cerevisiae deletion strains, locus YPL051W, strain arl3, hits give low values",0.926
same,normalized growth,"S. cerevisiae deletion strains, locus YPL055C, strain LGE1, hits give low values",0.9
same,normalized growth,"S. cerevisiae deletion strains, locus YPL078C, strain atp4, hits give low values",0.96
same,normalized growth,"S. cerevisiae deletion strains, locus YPL106C, strain sse1, hits give low values",0.954
same,normalized growth,"S. cerevisiae deletion strains, locus YPL240C, strain hsp82, hits give low values",0.995
same,normalized growth,"S. cerevisiae deletion strains, locus YPL241C, strain CIN2, hits give low values",0.953
same,normalized growth,"S. cerevisiae deletion strains, locus YPL256C, strain CLN2, hits give low values",1.08
same,normalized growth,"S. cerevisiae deletion strains, locus YPR119W, strain clb2, hits give low values",0.996
same,normalized growth,"S. cerevisiae deletion strains, locus YPR141C, strain kar3, hits give low values",0.99
same,normalized growth,"S. cerevisiae deletion strains, locus YPR163C, strain tif3, hits give low values",0.996
same,normalized growth,"S. cerevisiae deletion strains, locus YPR167C, strain met16, hits give low values",1
same,normalized growth,"S. cerevisiae deletion strains, strain wtn01, hits give low values",0.988
same,normalized growth,"S. cerevisiae strains, strain wild type, hits give low values",0.995
